# Assay results as given in PubChem BioAssay (Tox21).
# Where “and” joins values, the source holds several entries; their conditions need not be identical. Equal entries are not always repeated. Records with an inconclusive call do not appear. Where a call stands in place of a potency, no number is given. A structure can be active in one record and inactive in another. Calls of active or inactive are those of the source. Calls follow the shape of the dose curve; as a rule, active = well fitted curve in the direction sought with a large enough effect in the repeat runs; inconclusive = weak or mixed curves; inactive = no such curve, though single readings can be large; an effect the other way counts as inactive or inconclusive.
# Test system: not listed separately
# Test: qHTS assay to identify aromatase inhibitors - cell viability counter screen (AID 743084);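 also: cells stimulated with testosterone during compound exposure; nearly all actives have a fitted effect of over 55% in size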
# Conditions: MCF-7 aro ERE viability, CellTiter-Fluor, 24 h; series mostly up to 70.3 µM
row,Structure (SMILES),outcome
1,COC(=O)c1ccccc1N,inactive
2,Cc1ccc(N)cc1N,inactive
3,Cc1cc(Cl)ccc1O,inactive
4,O=c1n(Cl)c(=O)n(Cl)c(=O)n1Cl,inactive
5,OC(O)C(Cl)(Cl)Cl,inactive
6,O=NN1CCCC1,inactive
7,CCCCCOC(=O)c1ccccc1C(=O)OCCCCC,inactive
8,O=[N+]([O-])c1ccccc1,inactive
9,CCOP(=S)(OCC)SCCSCC,inactive
10,C#CCN(C)[C@H](C)Cc1ccccc1,inactive
11,O=[N+]([O-])c1ccc([As](=O)(O)O)cc1,inactive
12,C1CN2CCN1CC2,inactive
13,NCCc1ccc(O)cc1,inactive
14,CC(C)NC(=O)N1CC(=O)N(c2cc(Cl)cc(Cl)c2)C1=O,inactive
15,Cc1ccc([N+](=O)[O-])cc1C,inactive
16,CCCN(CCC)c1c([N+](=O)[O-])cc(C(F)(F)F)cc1[N+](=O)[O-],inactive
17,CCCN(CCC)N=O,inactive
18,Clc1cccc(Cl)c1Cl,inactive

row,Structure (SMILES),outcome
1,CCN(CC)CCO,inactive
2,CN(C)N=O,inactive
3,Nc1ccccc1C(=O)O,inactive
4,ClCCBr,inactive
5,BrCCBr,inactive
6,COC(=O)NS(=O)(=O)c1ccc(N)cc1,inactive
7,CC(Br)C(=O)O (configuration not stated),inactive
8,CCN(CC)c1ccccc1,inactive
9,CCOP(=S)(OCC)Oc1cnc2ccccc2n1,inactive
10,CN(C)CCO,inactive
11,O=C1CCCN1,inactive
12,CCC12COCN1COC2,inactive
13,CCNc1nc(NC(C)C)nc(SC)n1,inactive
14,O=Cc1cccc(Oc2ccccc2)c1,inactive
15,CC1C=[C-]C=C1.[C-]#[O+].[C-]#[O+].[C-]#[O+].[Mn],inactive
16,Cc1[nH]c(=O)n(C(C)(C)C)c(=O)c1Cl,inactive
17,CCCCN(CC)C(=O)SCCC,inactive
18,CC(C)(C)OOC(=O)c1ccccc1,inactive

# Molecular target: Aryl hydrocarbon receptor (Homo sapiens) (UniProt P35869)
# Sequence (P35869 whole entry, looked up): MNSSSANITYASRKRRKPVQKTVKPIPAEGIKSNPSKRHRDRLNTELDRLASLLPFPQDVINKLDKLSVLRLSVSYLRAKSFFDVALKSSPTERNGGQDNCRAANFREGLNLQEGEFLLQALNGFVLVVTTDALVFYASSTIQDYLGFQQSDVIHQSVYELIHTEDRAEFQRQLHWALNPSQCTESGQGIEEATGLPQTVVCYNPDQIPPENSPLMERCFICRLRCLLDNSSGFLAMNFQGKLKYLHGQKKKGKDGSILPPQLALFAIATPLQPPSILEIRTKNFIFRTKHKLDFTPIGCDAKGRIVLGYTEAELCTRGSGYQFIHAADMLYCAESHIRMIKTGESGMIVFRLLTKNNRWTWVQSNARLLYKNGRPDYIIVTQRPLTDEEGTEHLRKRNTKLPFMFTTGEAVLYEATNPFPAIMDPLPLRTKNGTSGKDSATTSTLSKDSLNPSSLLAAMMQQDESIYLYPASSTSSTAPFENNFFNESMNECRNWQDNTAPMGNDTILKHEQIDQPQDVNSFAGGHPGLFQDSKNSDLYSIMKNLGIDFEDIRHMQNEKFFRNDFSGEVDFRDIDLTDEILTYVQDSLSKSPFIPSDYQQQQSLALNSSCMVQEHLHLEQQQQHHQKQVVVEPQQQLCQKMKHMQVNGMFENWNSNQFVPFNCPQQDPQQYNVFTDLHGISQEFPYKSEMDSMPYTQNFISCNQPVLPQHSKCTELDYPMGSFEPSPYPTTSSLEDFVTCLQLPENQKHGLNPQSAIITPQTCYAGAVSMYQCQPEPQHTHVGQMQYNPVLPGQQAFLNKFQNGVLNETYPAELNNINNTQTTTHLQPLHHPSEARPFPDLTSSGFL
# Test: qHTS assay to identify small molecule that activate the aryl hydrocarbon receptor (AhR) signaling pathway (AID 743085); also: nearly all actives have a fitted effect of over 15% in size; also: potency is read from the fitted curve at half-maximal effect
# Conditions: HepG2 AhR-luc (HG2L7.5c1), luciferase, 24 h; series mostly up to 70.3 µM
# Summary of the method: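 Stably transfected human liver carcinoma cells (HG2L7.5c1; 20 DRE-firefly luciferase) were incubated 5 h, dosed, and kept 24 h at 37C. Agonism was scored from increased luciferase luminescence.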
row,Structure (SMILES),Potency
1,COC(=O)c1ccccc1N,inactive
2,Cc1ccc(N)cc1N,21.1 µM (active) and 27.3 µM (active)
3,Cc1cc(Cl)ccc1O,inactive
4,O=c1n(Cl)c(=O)n(Cl)c(=O)n1Cl,inactive
5,OC(O)C(Cl)(Cl)Cl,inactive
6,O=NN1CCCC1,inactive
7,CCCCCOC(=O)c1ccccc1C(=O)OCCCCC,inactive
8,O=[N+]([O-])c1ccccc1,inactive
9,CCOP(=S)(OCC)SCCSCC,inactive
10,C#CCN(C)[C@H](C)Cc1ccccc1,inactive
11,O=[N+]([O-])c1ccc([As](=O)(O)O)cc1,inactive
12,C1CN2CCN1CC2,inactive
13,NCCc1ccc(O)cc1,inactive
14,CC(C)NC(=O)N1CC(=O)N(c2cc(Cl)cc(Cl)c2)C1=O,4.86 µM (active) and 15.4 µM (active)
15,Cc1ccc([N+](=O)[O-])cc1C,inactive
16,CCCN(CCC)c1c([N+](=O)[O-])cc(C(F)(F)F)cc1[N+](=O)[O-],inactive
17,CCCN(CCC)N=O,inactive
18,Clc1cccc(Cl)c1Cl,inactive

row,Structure (SMILES),Potency
1,CCN(CC)CCO,inactive
2,CN(C)N=O,inactive
3,Nc1ccccc1C(=O)O,inactive
4,ClCCBr,inactive
5,BrCCBr,inactive
6,COC(=O)NS(=O)(=O)c1ccc(N)cc1,inactive
7,CC(Br)C(=O)O (configuration not stated),inactive
8,CCN(CC)c1ccccc1,inactive
9,CCOP(=S)(OCC)Oc1cnc2ccccc2n1,inactive and 10.9 µM (active)
10,CN(C)CCO,inactive
11,O=C1CCCN1,inactive
12,CCC12COCN1COC2,inactive
13,CCNc1nc(NC(C)C)nc(SC)n1,inactive
14,O=Cc1cccc(Oc2ccccc2)c1,inactive
15,CC1C=[C-]C=C1.[C-]#[O+].[C-]#[O+].[C-]#[O+].[Mn],inactive
16,Cc1[nH]c(=O)n(C(C)(C)C)c(=O)c1Cl,inactive
17,CCCCN(CC)C(=O)SCCC,inactive
18,CC(C)(C)OOC(=O)c1ccccc1,inactive
